Source: PubChem BioAssay (NCI)
Compounds without any hit were thinned out: in the full panel of roughly 83,000, 20% have a hit.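 In brief: 96-well plates, 48 h treatment, single concentration, percent growth endpoint.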 Calls of active or inactive are those of the source. How the source made its calls: active means growth percent below 10; inactive means the rest.

The compounds below were run on MDA-MB-231 breast (assay: NCI-60 one-dose screen, 48 h (100 = growth as untreated, 0 = no growth, -100 = all killed)). Conditions: 10 µM unless noted.
With O=C(Nc1cccc(Cl)c1)Nc1nc2cc([N+](=O)[O-])ccc2o1 the growth was 61.4% (inactive). With COc1ccc(NC(=O)CCCCCCNC(=O)C(O)(O)C(F)(F)F)cc1 the growth was 59.5% (inactive). CC(=O)N(O)CCCCCNC(=O)CCC(=O)N(O)CCCCCNC(=O)CCC(=O)N(O)CCCCCN(CCCCCCCCCC[P+](c1ccccc1)(c1ccccc1)c1ccccc1)CCCCCCCCCC[P+](c1ccccc1)(c1ccccc1)c1ccccc1 was tested, and the growth was 16.4% (inactive). In the case of Cc1cc(Br)ccc1-n1cc(C#N)c(N)c1C(=O)c1ccc(Br)cc1, the growth is reported as 93.6% (inactive). With CN(C)S(=O)(=O)c1ccc(-c2nc(C(Cl)Cl)nc3cc(-c4ccccc4)nn23)cc1 the growth was 48.8% (inactive). With CN1CCN(c2ccc(Nc3nc(NCCNC(=O)c4ccc(F)cc4)c4sccc4n3)cc2)CC1 the growth was 59.4% (inactive). For O=[N+]([O-])c1ccc(NC(=S)NNC(=S)Nc2ccc(Br)cc2)cc1, the growth was 91.6% (inactive). For C/C(=N\NC(=O)/C=C/CC(=O)O)c1nnn(-c2ccc([N+](=O)[O-])cc2)c1C, the growth was 104% (inactive). In the case of CN1CCN(c2ccc(Nc3nc(NCCCNS(=O)(=O)c4ccc(F)cc4)c4sccc4n3)cc2)CC1, the growth is reported as 43.2% (inactive). In the case of N#CC1=C2NCCCNc3oc(nc3C#N)Cc3ccccc3CC(=N1)O2, the growth is reported as 97.6% (inactive). COc1ccccc1/C=C1\Oc2ccc(O)c(O)c2C1=O was tested, and the growth was 94.9% (inactive). COc1ccc(NC2=C(Br)C(=O)C(C)=C(C)C2=O)cc1OC was tested, and the growth was 33.3% (inactive). For O=C(Nc1ccc(N=Cc2c(O)[nH]c3ccccc23)cc1)Nc1ccc(S(=O)(=O)Nc2ncccn2)cc1, the growth was 107% (inactive). For NC(=O)c1c(NC(=O)c2ccc(C(F)(F)F)cc2)sc2c1CCC(=O)C2, the growth was -14.5% (active). With O=C(/C=C/c1cccc(Br)c1)c1cccc(OCCCCOc2cccc(C(=O)/C=C/c3cccc(Br)c3)c2)c1 the growth was 101% (inactive). In the case of O=C(CCCCCCNC(=O)c1csc(Br)n1)NO, the growth is reported as 50.2% (inactive). CC1CC(=O)C2=C(C1)Nc1ccc(Br)cc1CC2c1c[nH]c2ccc(Br)cc12 (configuration not stated) was tested, and the growth was 68.8% (inactive). C#CCN(C)CCCOc1ccc(NCc2ccc(C(=O)NO)cc2)cc1Cl was tested, and the growth was 35.8% (inactive). For CC(=O)Nc1nc(C)c(-c2csc(Nc3ccccc3)n2)s1, the growth was 33% (inactive). With Cc1csc(/N=C(N)/N=C(\N)c2cccc(C#N)c2)n1 the growth was 88.7% (inactive). For Clc1cccc(/C=N/Nc2nc(N/N=C/c3cccc(Cl)c3)nc(N3CCCCC3)n2)c1, the growth was 116% (inactive). With O=C1[C@H]2Cc3c([nH]c4ccccc34)[C@H](c3ccc(Br)cc3)N2C(=O)CN1C1CCN(CC2CCCCC2)CC1 the growth was 76.5% (inactive). For Cc1[nH]c(C(=O)Nc2ccc(C(=O)NCC3CCNCC3)cc2OC(C)C)c(Cl)c1Cl, the growth was 72.3% (inactive). In the case of CCN(CC)S(=O)(=O)c1ccc(-c2nc(C(Cl)Cl)nc3cc(-c4ccc(F)cc4)nn23)cc1, the growth is reported as 1.34% (active). With C/C(=N/N)c1nnn(-c2ccc(Br)cc2)c1C the growth was 101% (inactive). For CC1=C(C)C(=O)C(Nc2cccc(C)c2)=C(Br)C1=O, the growth was 67.8% (inactive). Cc1ccc(C(=O)Nc2ccc(CNCCN3CCNCC3)c(C(F)(F)F)c2)cc1C#Cc1cnc2cccnn12 was tested, and the growth was -75.6% (active).

The compounds below were run on RXF 393 renal in the same assay as above. Conditions: 10 µM unless noted.
For C#C[C@]1(O)CC[C@H]2[C@@H]3CC=C4c5sc(Nc6cc(C)cc(C)c6)nc5CC[C@]4(C)[C@H]3CC[C@@]21C, the growth was -77.2% (active). For CCCC[n+]1ccc(SCC(=O)n2ccc3ccccc32)c2ccccc21, the growth was 94.9% (inactive). With CC(C)(C)c1cc(NC(=O)Nc2ccc(-c3cn4c5c(sc4n3)CCc3cn(CCCN4CCCCC4)cc3-5)cc2)no1 the growth was -71.6% (active). With CCCCCCNC(=O)Oc1ccc(/C(=C(/C)c2ccc(OC)cc2)c2ccc(OCCN3CCCCCC3)cc2)cc1 the growth was -8.34% (active). For Cn1cc(-c2cc3ncnc(Nc4ccc(CC(=O)Nc5nc(C(C)(C)C)cs5)cc4)c3s2)cn1, the growth was 26.4% (inactive). With O=C(CCCCCC/C=C\c1csc(Br)n1)NO the growth was 97% (inactive). In the case of COc1ccc(C(=O)c2c(N)c(C#N)cn2-c2ccc(Cl)cc2Cl)cc1, the growth is reported as 97% (inactive). In the case of Cc1ccc2c(n1)C(=O)C(Cl)=C(Nc1cccc(C(F)(F)F)c1)C2=O, the growth is reported as -1.18% (active). In the case of O=C1[C@H]2Cc3c([nH]c4ccccc34)[C@H](c3ccc(Cl)cc3)N2C(=O)CN1C1CCN(CC2CCCCC2)CC1, the growth is reported as 45.8% (inactive). With COc1ccc(/C=N/NC(=O)c2c(N)nn(C)c2Nc2ccccc2)cc1 the growth was 37.3% (inactive). Fc1ccc2nc(-c3cnn4cccnc34)sc2c1 was tested, and the growth was 92.9% (inactive). In the case of O=C(/C=C/c1cccc(F)c1)c1cccc(OCCCCOc2cccc(C(=O)/C=C/c3cccc(F)c3)c2)c1, the growth is reported as 107% (inactive). For O=C(COc1ccc(/C=C2\C(=O)Nc3ccc(Cl)cc32)cc1)Nc1ccc(Cl)cc1, the growth was 75.4% (inactive). In the case of O=C(Nc1cccc(Cl)c1)Nc1nc2cc([N+](=O)[O-])ccc2o1, the growth is reported as 67.4% (inactive). In the case of COc1ccc(NC(=O)CCCCCCNC(=O)C(O)(O)C(F)(F)F)cc1, the growth is reported as 0.972% (active). For CC(=O)N(O)CCCCCNC(=O)CCC(=O)N(O)CCCCCNC(=O)CCC(=O)N(O)CCCCCN(CCCCCCCCCC[P+](c1ccccc1)(c1ccccc1)c1ccccc1)CCCCCCCCCC[P+](c1ccccc1)(c1ccccc1)c1ccccc1, the growth was -9.88% (active). With Cc1cc(Br)ccc1-n1cc(C#N)c(N)c1C(=O)c1ccc(Br)cc1 the growth was 108% (inactive). For CN(C)S(=O)(=O)c1ccc(-c2nc(C(Cl)Cl)nc3cc(-c4ccccc4)nn23)cc1, the growth was 84.4% (inactive). In the case of CN1CCN(c2ccc(Nc3nc(NCCNC(=O)c4ccc(F)cc4)c4sccc4n3)cc2)CC1, the growth is reported as 14.1% (inactive). In the case of O=[N+]([O-])c1ccc(NC(=S)NNC(=S)Nc2ccc(Br)cc2)cc1, the growth is reported as 103% (inactive). C/C(=N\NC(=O)/C=C/CC(=O)O)c1nnn(-c2ccc([N+](=O)[O-])cc2)c1C was tested, and the growth was 106% (inactive). CN1CCN(c2ccc(Nc3nc(NCCCNS(=O)(=O)c4ccc(F)cc4)c4sccc4n3)cc2)CC1 was tested, and the growth was 36.5% (inactive). For N#CC1=C2NCCCNc3oc(nc3C#N)Cc3ccccc3CC(=N1)O2, the growth was 93.2% (inactive). In the case of COc1ccccc1/C=C1\Oc2ccc(O)c(O)c2C1=O, the growth is reported as 90.2% (inactive). COc1ccc(NC2=C(Br)C(=O)C(C)=C(C)C2=O)cc1OC was tested, and the growth was 104% (inactive). In the case of O=C(Nc1ccc(N=Cc2c(O)[nH]c3ccccc23)cc1)Nc1ccc(S(=O)(=O)Nc2ncccn2)cc1, the growth is reported as 122% (inactive). NC(=O)c1c(NC(=O)c2ccc(C(F)(F)F)cc2)sc2c1CCC(=O)C2 was tested, and the growth was -5.39% (active). With O=C(/C=C/c1cccc(Br)c1)c1cccc(OCCCCOc2cccc(C(=O)/C=C/c3cccc(Br)c3)c2)c1 the growth was 105% (inactive). With O=C(CCCCCCNC(=O)c1csc(Br)n1)NO the growth was 3.36% (active). CC1CC(=O)C2=C(C1)Nc1ccc(Br)cc1CC2c1c[nH]c2ccc(Br)cc12 (configuration not stated) was tested, and the growth was 69% (inactive). In the case of C#CCN(C)CCCOc1ccc(NCc2ccc(C(=O)NO)cc2)cc1Cl, the growth is reported as -3.35% (active). CC(=O)Nc1nc(C)c(-c2csc(Nc3ccccc3)n2)s1 was tested, and the growth was 6.02% (active). In the case of Cc1csc(/N=C(N)/N=C(\N)c2cccc(C#N)c2)n1, the growth is reported as 73.9% (inactive). In the case of Clc1cccc(/C=N/Nc2nc(N/N=C/c3cccc(Cl)c3)nc(N3CCCCC3)n2)c1, the growth is reported as 93.4% (inactive). In the case of O=C1[C@H]2Cc3c([nH]c4ccccc34)[C@H](c3ccc(Br)cc3)N2C(=O)CN1C1CCN(CC2CCCCC2)CC1, the growth is reported as 62.6% (inactive). Cc1[nH]c(C(=O)Nc2ccc(C(=O)NCC3CCNCC3)cc2OC(C)C)c(Cl)c1Cl was tested, and the growth was 71.3% (inactive). With CCN(CC)S(=O)(=O)c1ccc(-c2nc(C(Cl)Cl)nc3cc(-c4ccc(F)cc4)nn23)cc1 the growth was -30.2% (active). C/C(=N/N)c1nnn(-c2ccc(Br)cc2)c1C was tested, and the growth was 103% (inactive). For CC1=C(C)C(=O)C(Nc2cccc(C)c2)=C(Br)C1=O, the growth was 106% (inactive). In the case of Cc1ccc(C(=O)Nc2ccc(CNCCN3CCNCC3)c(C(F)(F)F)c2)cc1C#Cc1cnc2cccnn12, the growth is reported as -90.1% (active).
